Assay results published in PubChem BioAssay AID1491 (National Center for Advancing Translational Sciences (NCATS), 2009).
Values joined by “and” are separate entries in the source; they are usually repeats but may differ in a detail not shown here. Equal entries are not always repeated. Inconclusive results are not listed. Active and inactive are the calls of the source. Calls come from the whole dose curve; as a rule, active = well fitted inhibition curve with a large enough effect in the main read-out, with a control signal flat; inconclusive = small, poorly fitted or top-dose-only effect, or a change in a side signal; inactive = flat fitted curve, though single readings scatter.

molecular target: Neuropeptide S receptor (Homo sapiens) (UniProt Q6W5P4); assay: Confirmation Concentration-Response Assay for Antagonists of the Neuropeptide S Receptor: cAMP Signal Transduction; details: CHO-NPSR cells, cAMP TR-FRET, antagonist mode; series mostly up to 22.3 µM; activity change, negative = inhibition: at the top concentration;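 for activity change, negative = inhibition: 0% = DMSO with NPS and full inhibition = wells lacking NPS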
Outline: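 LANCE TR-FRET cAMP read-out: 665/620 nm emission ratio, with the 620 nm donor channel also reported, after 2 h RT detection. Stably transfected CHO-NPSR cells got compound titrations and 100 nM NPS in stimulation reagent for 60 min at 37C. IC50 came from Hill fits.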
Potency is the fitted concentration of half-maximal effect.

Sequence of Neuropeptide S receptor (Homo sapiens) (Q6W5P4 whole entry, looked up): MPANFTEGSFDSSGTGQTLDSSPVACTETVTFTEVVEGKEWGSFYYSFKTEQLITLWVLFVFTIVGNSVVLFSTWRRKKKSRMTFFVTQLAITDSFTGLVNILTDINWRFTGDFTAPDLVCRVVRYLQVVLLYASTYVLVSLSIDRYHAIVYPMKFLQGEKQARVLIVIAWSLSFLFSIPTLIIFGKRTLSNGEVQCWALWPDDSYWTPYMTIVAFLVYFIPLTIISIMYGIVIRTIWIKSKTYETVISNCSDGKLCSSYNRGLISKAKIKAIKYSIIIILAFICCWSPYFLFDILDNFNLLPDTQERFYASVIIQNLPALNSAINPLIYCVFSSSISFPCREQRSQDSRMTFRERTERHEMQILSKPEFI

| Structure (SMILES) | activity change, negative = inhibition | Potency |
| --- | --- | --- |
| COc1cccc(C2C(C#N)=C(NC(=O)CCc3ccccc3)Oc3ccc4ccccc4c32)c1 (stereo not drawn) | -10.6% (inactive) |  |
| O=[N+]([O-])c1cc2c(cc1/C=N/n1c(-c3ccccc3)n[nH]c1=S)OCO2 | -1.53% (inactive) |  |
| CS(=O)(=O)c1nc(-c2ccccc2)cc(C(F)(F)F)n1 |  | 7.94 µM (active) |
| O=C(CSc1cccc[n+]1[O-])Nc1ccccc1Oc1ccccc1 | -6.76% (inactive) |  |
| Nn1c(COc2ccccc2)nnc1SCc1cc(=O)[nH]c2ccccc12 | 8.5% (inactive) |  |
| Cc1oc2c(c1C(=O)NCc1cccnc1)C(=O)c1ccccc1C2=O | -5.45% (inactive) |  |
| CCOC(=O)CC(=O)Nc1ncnc2c1C(c1ccccc1)c1c(ccc3ccccc13)O2 (stereo not drawn) |  | 0.794 µM (active) |
| COc1cccc(C2c3c(ncn(-c4ccccc4)c3=N)Oc3ccc4ccccc4c32)c1 (stereo not drawn) |  | 2 µM (active) and 1.58 µM (active) |
| O=C1CC(NCc2ccncc2)C(=O)N1c1ccccc1 (stereo not drawn) | 7.53% (inactive) |  |
| COc1ccc(CCNC(=O)CC(c2ccccc2)c2cccc(C)c2O)cc1OC (stereo not drawn) | -8.59% (inactive) |  |
| N[C@@H](Cc1cc(I)c(Oc2ccc(O)c(I)c2)c(I)c1)C(=O)O | 1.71% (inactive) |  |
| COc1ccc(/C=N/n2cncn2)cc1Cn1cc([N+](=O)[O-])cn1 | 0.869% (inactive) |  |
| O=C(N1CCOCC1)C1(c2ccc(Cl)cc2)CCCC1 | 19.5% (inactive) |  |
| COCCCn1c(SCc2cc(=O)[nH]c3ccccc23)nnc1-c1ccco1 | 18.1% (inactive) |  |
| CC(=O)c1c(C(C)=O)c(C)n(NC(=O)c2cccnc2)c1C | 0.909% (inactive) |  |
| N=c1c2c(ncn1-c1ccccc1)Oc1ccc3ccccc3c1C2c1ccc2c(c1)CCO2 (stereo not drawn) |  | 1.12 µM (active) |
| CCO[C@@H]1OC(C(=O)NCc2nc3ccccc3[nH]2)=C[C@H](c2ccc(C(F)(F)F)cc2)[C@H]1CCCO | -6.49% (inactive) |  |
| Cc1ccc(-c2ccc(/C=C3\C(=O)ON=C3c3ccccc3)o2)c([N+](=O)[O-])c1 |  | 2.82 µM (active) |
| CN(C)c1ccc(N=Cc2ccco2)cc1 | -23% (inactive) |  |

| Structure (SMILES) | activity change, negative = inhibition | Potency |
| --- | --- | --- |
| Oc1ccc(N=Nc2nccs2)c(O)c1 | -6.18% (inactive) |  |
| N#CC(C#N)=c1ccc2c(c1)NC1(CCCCC1)N=2 | -11.4% (inactive) |  |
| CC(=O)c1sc(N/N=C\c2ccccc2O)nc1C |  | 7.08 µM (active) |
| CCOC(=O)CCCC(=O)Nc1ncnc2c1C(c1ccccc1)c1c(ccc3ccccc13)O2 (stereo not drawn) |  | 2 µM (active) |
| C(=N\Nc1nc(-c2ccccn2)nc2ccccc12)/c1ccccc1 | -13% (inactive) |  |
| c1ccc(CSC2=NNC(c3ccccn3)S2)cc1 (stereo not drawn) | -10.1% (inactive) |  |
| NC(=O)c1ccsc1NC(=O)c1ccc(S(=O)(=O)N2CCCC2)cc1 | -20.8% (inactive) |  |
| C=CCOc1c(Cl)cc(CNc2ccc(N(C)C)cc2)cc1OC | -13.4% (inactive) |  |
| S=C(Nc1ccccn1)c1ccccn1 | 1.64% (inactive) |  |
| COc1cccc(C2c3c(ncn(CCCN4CCOCC4)c3=N)Oc3ccc4ccccc4c32)c1 (stereo not drawn) |  | 14.1 µM (active) |
| CN(C)S(=O)(=O)Nc1ccccc1C(N)=O | -5.22% (inactive) |  |
| Cc1ccc(Nc2cc(C)nn2-c2nc(C)cc(C)n2)cc1 | -9.37% (inactive) |  |
| O=C(CSc1n[nH]c(-c2cccnc2)n1)Nc1ccnc2ccccc12 | -2.52% (inactive) |  |
| NC(=S)N/N=C/c1ncc(C(F)(F)F)cc1Cl | -8.43% (inactive) |  |
| Cn1c(COc2ccccc2)nnc1SCc1cc(=O)[nH]c2ccccc12 | -3.92% (inactive) |  |
| C/C(=N\NC(=S)NC1CCCCC1)c1c(F)cccc1F | -12% (inactive) |  |
| Cc1ccc(Cn2cc(SCC(=O)Nc3nccs3)c3ccccc32)cc1 | -8.92% (inactive) |  |
| Cc1cccnc1NC(=O)c1c(O)c2cccc3c2n(c1=O)CCC3 | -5.87% (inactive) |  |
| O=C(COC(=O)c1ccccc1C(=O)c1ccc(Cl)c([N+](=O)[O-])c1)NC1CCCCCC1 |  | 4.47 µM (active) and 8.91 µM (active) |
